Assay outcomes from PubChem.
A549 viability: kills or reduces viability of A549 cells in Nrf2 counter-screen | Potency, µM (top dose mostly 46 µM), most hits filed as inhibitors | 390,000 compounds, 0.16% hits | A549 ARE-Fluc cells, CellTiter-Fluor viability, 18-24 h
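A549 ARE_Fluc cells in 5% FBS OPTI-MEM were exposed to compounds in concentration-response for 18-24 h at 37 deg C. Viability was read by CellTiter-Fluor fluorescence (Ex 405/Em 525) after 30 min, before the luciferase read.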
PINK1 modulator: changes PINK1 expression; 410,000 compounds, 0.2% hits; PINK1 immunofluorescence, high-content cytometry, 24 h; Potency, µM (highest dose often 76.6 µM), most hits filed as activators; active means well fitted activation curve with a large enough effect; inconclusive means small, poorly fitted or top-dose-only effect; cell line not stated here; further: nearly all actives have a fitted effect of over 65% in size
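Cells are seeded, rested 12 hours, then given compound at five concentrations or DMSO for 24 hours. After fixation, blocking and antibody staining, PINK1 amount and mitochondrial localization are scored; CCCP serves as control.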
Nrf2 inh: inhibitors of Nrf2 signaling; A549 ARE-Fluc reporter, luciferase luminescence, 18-24 h; 360,000 compounds, 2.1% hits; Potency, µM (series often up to 46 µM), usual class: inhibitors; AID 504444; further: nearly all actives have a fitted effect of over 60% in size
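Cells were seeded and rested 2 h, then exposed to compounds for 18-24 h. CellTiter-Fluor was read first as a viability measure. BugLite was added 15 min before the final luminescent read of ARE-luciferase activity in A549 cells.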
Epigenetic reg: derepresses silenced GFP reporter in murine cells. AID 1865. murine LDR cells, GFP reporter derepression, 30 h. 280,000 compounds, 0.2% hits. Potency, µM (doses to about 53.9 µM), actives largely listed as activators; further: nearly all actives have a fitted effect of over 60% in size
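Murine LDR cells carrying a silenced, genomically integrated CMV-driven GFP reporter were exposed to compound for 30 hours at 37 C. After PBS washes, GFP-positive cells (20–120 um objects) were counted by laser-scanning microplate cytometry.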
Nrf2 activator: activators of Nrf2 (ARE) signaling; AREc32 ARE-luciferase reporter (MCF7-derived line), luminescence, 24 h; Potency, µM (titrated, usually from 46.1 µM), most hits filed as activators; 410,000 compounds, 0.31% hits; AID 624171; further: nearly all actives have a fitted effect of over 65% in size
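AREc32 cells carrying an ARE-driven firefly luciferase, 1000 cells/well in OPTI-MEM with 5% FBS, dosed after overnight attachment and incubated 24 hr at 37 deg C. Steady-Glo luminescence read after 30 min at RT.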
Of the large screens only hits and unclear results are named; the others gave an inactive call. Only some compounds are listed: those with a hit (about 2.4% of all), similar ones and a draw of the others. Unless noted, the call rests on the fitted dose curve; in most records, active means well fitted curve in the direction sought with a large enough effect; inconclusive means small, poorly fitted or top-dose-only effect, or another doubt; inactive means no such curve, though single readings can be large; an effect the other way counts as inactive or inconclusive.

Cc1cc(/C=C2/SC(=S)N(c3cccc(C(F)(F)F)c3)C2=O)c(C)n1-c1cccnc1	A549 viability inconclusive, Nrf2 inh 5.8µM (no result: Epigenetic reg)
COc1cccc2c1C(=O)c1c(O)c3c(c(O)c1C2=O)C[C@@](O)(C(=O)CO)C[C@@H]3O[C@H]1C[C@H](N)[C@H](OC2CCCCO2)[C@H](C)O1 (stereo partly specified)	none (no result: A549 viability, Nrf2 inh, Epigenetic reg, Nrf2 activator)
COC(=O)c1ccccc1-c1cc(C)cc2c1OC(CNC(=O)C1CCCO1)C2 (stereo unspecified)	none (no result: A549 viability, Nrf2 inh, Epigenetic reg, Nrf2 activator)
O=C(c1cccs1)c1cn(CCOc2ccc(F)cc2)c2ccccc12	Nrf2 inh inconclusive
COc1ccc(N2CCN(C(=O)CCn3cnc4onc(-c5ccc(F)cc5)c4c3=O)CC2)cc1	Nrf2 inh inconclusive
O=C(C#Cc1ccccc1)c1ccco1	A549 viability inconclusive, Nrf2 inh 20.6µM (no result: Epigenetic reg)
CCOC(=O)c1c(NC(=O)CSc2nc3c(c(=O)n(C)c(=O)n3C)n2C(C)C)sc(C)c1C	none
CC(C)NS(=O)(=O)c1ccc2[nH]c3nc(SCC(=O)Nc4ccc(F)c(F)c4)nnc3c2c1	none (no result: Epigenetic reg, Nrf2 activator)
COc1ccc(-n2c(SCC(=O)NCc3ccc(Cl)cc3)nc3ccsc3c2=O)cc1	none
N#CC(=C(/N)Sc1ccccc1N)/C(C#N)=C(\N)Sc1ccccc1N	none (no result: A549 viability, PINK1 modulator, Nrf2 inh, Nrf2 activator)
Cc1ccc(-c2nnc(NC3CCCCC3)c3ccccc23)cc1S(=O)(=O)N1CCN(C)CC1	A549 viability inconclusive, Nrf2 inh 23.1µM
COc1ccc(-c2nc3ccccc3c(=O)n2Cc2ccccc2)cc1CNc1ccc(NC(C)=O)cc1	none (no result: PINK1 modulator, Epigenetic reg, Nrf2 activator)
O=C(COc1ccc(Cl)cc1Cl)N/N=C/c1ccc[nH]1	A549 viability inconclusive, Nrf2 inh 9.2µM (no result: Epigenetic reg)
O=C(Nc1ccccc1)c1ccc(Cl)c(S(=O)(=O)Nc2ccccc2)c1	Nrf2 inh inconclusive
CCCOc1ccc(C(=O)Nc2cccc(NC(=O)c3ccc(Cl)cc3Cl)c2)cc1	Epigenetic reg inconclusive
COC(=O)c1cc(=O)n(-c2ccc(F)cc2)c(=Nc2ccc(F)cc2)s1	A549 viability inconclusive, Nrf2 inh 20.6µM
O=C(Nc1ccc([N+](=O)[O-])cc1)c1ccc(Cn2cc([N+](=O)[O-])cn2)cc1	Nrf2 inh 18µM
COc1cccc(/C=N/NC(=O)c2cc(-c3ccc(C)cc3)n[nH]2)c1O	none (no result: A549 viability, PINK1 modulator, Nrf2 inh, Nrf2 activator)
CCCCC1=CC2=C(c3ccco3)C(=O)C(C)(OC(=O)c3ccc(OC)cc3)C(=O)C2=CN1Cc1ccccc1 (stereo unspecified)	Epigenetic reg 18µM
Cc1ccc(NS(=O)(=O)c2cc3c(cc2N2CCCCC2)NC(=O)CC3)cc1C	Nrf2 inh inconclusive (no result: PINK1 modulator, Epigenetic reg, Nrf2 activator)
COC(=O)C/C=C1\c2ccccc2C(OC)C1C (stereo unspecified)	none (no result: A549 viability, PINK1 modulator, Nrf2 inh, Nrf2 activator)
C=CCn1c(SCC(=O)Nc2sccc2C(N)=O)nc2sc(CC)cc2c1=O	A549 viability inconclusive, Nrf2 inh 15µM
CN1/C(=C/C=N/n2cnnc2)C(C)(C)c2ccccc21	none (no result: PINK1 modulator)
CCSC1(SCC)N=C(N)C2(C#N)C(c3ccccc3)NC3=C(CCC3)C12C#N (stereo unspecified)	Nrf2 activator 14.1µM
Cc1nc(C)n(CC(=O)N2CCOc3ccc(CN4CCN(C)C[C@@H]4c4ccccc4)cc3C2)n1	none (no result: A549 viability, Nrf2 inh, Epigenetic reg, Nrf2 activator)
O=C(O)C(O)C(O)(Cc1ccc(O)cc1)C(=O)O (stereo unspecified)	none (no result: A549 viability, PINK1 modulator, Nrf2 inh, Nrf2 activator)
CC1Cc2cc(/C=C3/SC(=S)NC3=O)ccc2O1 (stereo unspecified)	A549 viability 13µM, Nrf2 inh inconclusive
CCCCCCCCn1c2c(c(=N)c3ccccc31)CCC2	A549 viability inconclusive, PINK1 modulator 13µM, Nrf2 inh 2.9µM
O=C(Nc1ccc(OC(F)(F)F)cc1)N1CCN(c2ccnc3cc(Cl)ccc23)CC1	A549 viability inconclusive, PINK1 modulator inconclusive, Nrf2 inh 4.6µM
CC12CCC(=O)C=C1CCC1C2CCC2(C)C(c3csc(N)n3)CCC12 (stereo unspecified)	A549 viability inconclusive, Nrf2 inh 18µM (no result: Epigenetic reg)
COc1ccccc1Cc1c(-c2ccco2)nc2cc(C)c(Br)c(C)n12	Nrf2 activator 11µM (no result: A549 viability, Nrf2 inh, Epigenetic reg)
COc1ccc(C(=O)O/N=C(\N)c2ccncc2)cc1OC	none
O=C(CN1C(=O)COc2ccc(S(=O)(=O)N3CCOCC3)cc21)N1CCN(c2ccc(F)cc2)CC1	none
CCOC(=O)c1[nH]nc(-c2c(O)cc(C)cc2O)c1-c1csc(C)n1	none
CN1/C(=C\C=C(/C#N)C(=O)Nc2ccc(Cl)cc2)C(C)(C)c2ccccc21	PINK1 modulator inconclusive, Epigenetic reg 22µM
Cc1sc2nc(CSc3ccccc3)nc(N3CCC(C(N)=O)CC3)c2c1C	Nrf2 inh inconclusive
Cc1[nH]c2ccccc2c1/C=C/c1cc[n+](C)cc1	A549 viability 8.2µM, PINK1 modulator inconclusive, Nrf2 inh 2.06µM, Epigenetic reg 14.1µM
Cn1c(=O)c(NCCO)c2c3c(cccc31)C(=O)c1ccccc1-2	none
CCN(Cc1ccccc1)C(=O)c1sc2nc3n(c(=O)c2c1C)CCCC3	Nrf2 inh 23µM
CC(C)CNS(=O)(=O)c1ccc(CCC(=O)Nc2cc(Cl)ccc2Oc2ccccc2)cc1	none (no result: Nrf2 inh)
O=C(COC(=O)c1cc([N+](=O)[O-])ccc1NCCO)Nc1ccc2c(c1)OCO2	A549 viability inconclusive, PINK1 modulator inconclusive, Nrf2 inh 10µM
Cc1cc2nc(SCCOC(=O)Nc3ccccc3)nc(C)c2cc1C	Nrf2 inh 20.6µM
CC(C)N(C(=O)[C@H]1C[C@H](CC(=O)NCc2ccco2)C(=O)N2CCc3c([nH]c4cc(-c5ccco5)ccc34)[C@]12C)C(C)C	PINK1 modulator inconclusive, Nrf2 inh 15µM (no result: Epigenetic reg)
Cc1cccc(-c2nc(CSCC(=O)N3CCN(Cc4ccc5c(c4)OCO5)CC3)c(C)o2)c1	Nrf2 inh 21µM
CC(C)C(=O)Nc1cccc(NC(=O)c2cccc([N+](=O)[O-])c2)c1	none
CC(=O)c1ccc(N2CCN(c3ccnc4cc(Cl)ccc34)CC2)cc1	Nrf2 inh 1.6µM (no result: Epigenetic reg)
CCN1C/C(=C/c2cccc([N+](=O)[O-])c2)C(=O)/C(=C/c2cccc([N+](=O)[O-])c2)C1	Nrf2 activator 13µM
CCOc1ccc2[nH]c3c(=O)n(CCc4ccc(OC)cc4)cnc3c2c1	Epigenetic reg 25µM
CC(C)(C)OC(=O)N(CCc1ccccc1)Cc1ccccc1OCc1cccc(NC(=O)C2CC2)c1	Nrf2 inh 21µM (no result: Epigenetic reg)
O=C(/C=C/c1ccco1)c1cccc([N+](=O)[O-])c1	Nrf2 activator inconclusive (no result: Epigenetic reg)
CC(C)=CCC/C(C)=C/CNC(=O)C[C@H]1C[C@H](C(=O)N(C(C)C)C(C)C)[C@@]2(C)c3[nH]c4cc(CCC(=O)N(C)C)ccc4c3CCN2C1=O	Nrf2 inh 21µM (no result: Epigenetic reg)
COc1ccc(C(=O)Sc2ccc(Cl)cc2)cc1OC	A549 viability inconclusive, Nrf2 inh 21µM
O=C(Nc1ccc(Cl)c(Cl)c1)N1N=CCC1c1ccccc1 (stereo unspecified)	A549 viability inconclusive, Nrf2 inh 16µM
Cc1cc(C)c2oc(-c3cccc(NC(=O)c4ccc(Br)o4)c3)nc2c1	none
CCN1CCN(C(=O)c2cnn(-c3ncc4c(n3)-c3ccccc3CCC4)c2COC)CC1	none (no result: A549 viability, Nrf2 inh, Epigenetic reg, Nrf2 activator)
O=C(O)c1ccccc1NS(=O)(=O)c1ccc(Cl)c(Cl)c1	none (no result: A549 viability, PINK1 modulator, Nrf2 inh, Nrf2 activator)
c1ccc(C2=NN(c3ccccc3)CC2)cc1	Nrf2 inh inconclusive
Cc1ccc(S(=O)(=O)c2nc(S(C)(=O)=O)sc2N2CCC(O)CC2)cc1	Nrf2 activator 8.9µM (no result: Epigenetic reg)
